± gives the standard deviation of the averaged measurements. In all, about 25,000 sequences were measured (“ln(normalized median fluorescence intensity)”: median about 10, highest 2% from about 12 on). The sample as a whole holds a higher share of the highest values than the screen did.

In this experiment the test system is PfAP2-G AP2 domain (GST-tagged). The experiment is described as follows: gcPBM binding intensity (ln(normalized median fluorescence intensity)); higher = stronger DNA binding. In a few lines:
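An Agilent 4 × 180k array of primer-extended double-stranded 36-bp intergenic genomic probes, with negative controls, was incubated for 1 h with GST-tagged P. falciparum DNA-binding domains expressed in E. coli. Alexa488 anti-GST antibody detected bound protein, scanned at 488 nm. Binding intensity is the highest Masliner-normalised natural-log median intensity across replicate spots of either probe orientation.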
Turning to “AAAAAAAAAAAAAGTAGTACATAATATGTTCCTCCT [XGTACX_site8356]”, the “gcPBM binding intensity (ln)” value came to 11.6 ± 1. The figure for “ATGTAAATACATATATGTACACAAATATATATATAT [XGTACX_site3537]” is 11.6 ± 1.1. The figure for “TAGGGTAGTTATAATTGTACTTTTCTCCAAAAAAAA [XGTACX_site7321]” is 11.3 ± 0.81; for “AAAAGAAATATTTATACACACACACTAACATATATA [CACACA_site8580]” it is 10.09 ± 0.035; for “AAATAAAAGTTCACCTGTACACACATATATATATGT [XGTACX_site3513]” it is 11.5 ± 0.66. The figure for “AATATTTATTTTACATGTACTTATTTTTCTTTTAAC [XGTACX_site3631]” is 11.4 ± 0.88; for “TAACATTAAAATAAAAGTACTTAATAATATTAAGTA [XGTACX_site5920]” it is 11.1 ± 0.87. In the case of “GGGGGCTTTTATAAAAGTACAAAATGAATAAAAATT [XGTACX_site2393]”, the “gcPBM binding intensity (ln)” value is 11.4 ± 0.97. With “GTTACATACCTATACACACACATATATAAATAAATA [CACACA_site6549]” the figure was 10.2 ± 0.18; with “TTTTGTTGAAAAGTAAGATATTCCAACATGTTTTTA [CACACA_negctrl_site391]”, 9.88 ± 0.014; with “AAGAAAAATTTAAACTGTACTTGTTTTCCAATGAAC [XGTACX_site4443]”, 11.4 ± 1. “TAAAAATATATGTATACACACATATATATATATATA [CACACA_site3951]”: the “gcPBM binding intensity (ln)” value is 10 ± 0.38. The figure for “AAAAAAAAAACATACACACACACAAATATTTATATA [CACACA_site437]” is 9.85 ± 0.11; for ATATATTAAAACCTAGTGCATTTGTACATATTTCAA it is 11 ± 0.52; for “AAGTATAAAAAAAGGCGTACAAAAAAAAAAAAAAAA [XGTACX_site7309]” it is 11.7 ± 0.9. With “AACATATAAATGATATGTACACACATTTATATATAT [XGTACX_site7364]” the figure was 11.4 ± 0.53; with “AACTTCTTTTTTATAACACACAAAATATAAATACAA [CACACA_site4313]”, 10.2 ± 0.43; with “TTTAAATATATTCAATCACACACATTCGTTTTTTTT [CACACA_site7962]”, 9.77 ± 0.24. For the sequence “TTATATTTAGTATATGCACACTTTATGTTTGTTATT [CACACA_site5163]”, the “gcPBM binding intensity (ln)” value was found to be 9.955 ± 0.035. The figure for “ATTATATTTTTAAGTACACACATATAAATAAATATA [CACACA_site7682]” is 11.4 ± 1; for “TATATTTACATTGTAACACACATGAAATATATATAT [CACACA_site61]” it is 9.93 ± 0.2.

Take “TAATATTCAATTATACGTACACATATATATATATAT [XGTACX_site4245]”: the “gcPBM binding intensity (ln)” value stood at 11.8 ± 1.1.

For the sequence “AAATATTATGTACGCACACACATTTTTGATATATAA [CACACA_site7755]”, the “gcPBM binding intensity (ln)” value turned out to be 11.5 ± 0.88.

In the case of “TGTGTATAAAAAAAGTGTACACAAAGTAAGACTTTA [XGTACX_site3759]”, the “gcPBM binding intensity (ln)” value amounted to 11.7 ± 0.86. The figure for TTATTTATTTATATAGTGCAATAAACACATAAATAG is 10.1 ± 0.26; for “TTGAAAATGAAAAAATGTACTTAAAAAAAAGGAACA [XGTACX_site8664]” it is 11.2 ± 0.71. With “GTGAAATTATTTCCGTGTACACATAAATATATATTT [XGTACX_site3989]” the figure was 11.8 ± 0.99; with “TTAACAAAATTTCCGTGTACGTAAATAAGAACATAG [XGTACX_site7200]”, 11.8 ± 0.95; with “AGTCTGAATAAAATTACACACATATACAGATATATA [CACACA_site5054]”, 9.8 ± 0.014.

Take “GTACAAAAAAAGTGTACACAAAGTAAGACTTTAATT [CACACA_site5068]”: the “gcPBM binding intensity (ln)” value came out at 11.7 ± 0.83.

Regarding “ACTATTATTAAAAATTGTACTTTCTATAAATTTTTT [XGTACX_site7825]”, the “gcPBM binding intensity (ln)” value worked out at 11.1 ± 0.62. The figure for “GCACCAAAAAAAAGACGTACAGTTATATTAAAATAG [XGTACX_site8926]” is 11.7 ± 1. With “AAAATTTCTTTTTTTTGTACATATATAATAATATAT [XGTACX_site7107]” the figure was 10.9 ± 0.62. The figure for “TTCTTACATGAGTGTACACACTTTTTTTCAGAAAAT [CACACA_site4215]” is 11.7 ± 1; for “AATAATCATTTTCATAGTACGTATGATTAGAAAAAA [XGTACX_site2589]” it is 11 ± 0.66. “CACAAACAAAAACACACACACACACCGACAAAAATG [CACACA_site5362]”: the “gcPBM binding intensity (ln)” value was found to be 10.5 ± 0.38. For the sequence “ATACAGATAGGATGCACACATAATTCAAATACAATA [CACACA_site4531]”, the “gcPBM binding intensity (ln)” value is 10.2 ± 0.13.

As to “ATAAACAGATAAAAGGGTACACACATATATACATGT [XGTACX_site452]”, the “gcPBM binding intensity (ln)” value amounted to 11.4 ± 0.84. As to “ACATATATATAAAGGTGTACACATATATATATATAT [XGTACX_site4779]”, the “gcPBM binding intensity (ln)” value was 11.7 ± 0.76. With “TTTTTTTTAAGAGATAGTACATAAATATTATAATAT [XGTACX_site4685]” the figure was 11.1 ± 0.86; with “TTTCCCTTAAATTAATGTACATAAATTGAAAATACC [XGTACX_site1602]”, 11.3 ± 0.77; with “CCCATATTATAGGTGTGTACATAAAAGTATATATAA [XGTACX_site3629]”, 11.6 ± 0.95. On to “GTAGGTGTTTTTGGTTGTACATATAAATATATATAC [XGTACX_site3380]”, for which the “gcPBM binding intensity (ln)” value came out at 11.3 ± 0.8. With “GTATATATGTATGTATGTACGTATATAGTTATGTAT [XGTACX_site6769]” the figure was 11.6 ± 0.93.

With “TTATTGTACTTGCTCGCATGCAATAAAAATATATTA [TGCATGCA_site580]”, the “gcPBM binding intensity (ln)” value turned out to be 11.2 ± 1.1.

For the origin of these results see the supplement of paper PMC11417369.
